Source: PubChem BioAssay (NCI)
Values joined by “and” are separate entries in the source; they are usually repeats but may differ in a detail not shown here. Identical values can stand only once. The panel holds about 83,000 compounds, 20% with a hit somewhere; the sample as a whole holds those more often.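 In brief: 96-well plates, 48 h treatment, single concentration, percent growth endpoint.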 A number with no mark means an inactive call. Active and inactive are the calls of the source. The calls were made as follows: active = growth percent below 10; inactive = the rest.

Assays:
Experiment in all cases: NCI-60 one-dose screen, 48 h (100 = growth as untreated, 0 = no growth, -100 = all killed)
Conditions in all cases: 10 µM
[1] = system: MOLT-4 leukemia
[2] = system: SR leukemia
[3] = system: RPMI-8226 leukemia
[4] = system: OVCAR-5 ovarian
[5] = system: OVCAR-4 ovarian
[6] = system: SK-OV-3 ovarian
[7] = system: IGROV1 ovarian
[8] = system: OVCAR-3 ovarian
[9] = system: HS 578T breast
[10] = system: OVCAR-8 ovarian

| Structure (SMILES) | growth [1] | growth [2] | growth [3] | growth [4] | growth [5] | growth [6] | growth [7] | growth [8] | growth [9] | growth [10] |
| --- | --- | --- | --- | --- | --- | --- | --- | --- | --- | --- |
| O=[N+]([O-])c1ccc(Br)c([N+](=O)[O-])c1 | 68.4% | 21.8% | 102% | 108% | 103% | 113% | 63.5% | 87.8% | 105% | – |
| O=C(O)c1cc(Cc2ccc(O)c(C(=O)O)c2)ccc1O (tested in a mixture with another compound) | 54.3% | 80.4% | -5.46% (active) | 65.1% | 66.9% | 95.4% | – | 70.4% | 72.6% | – |
| NC(=O)c1cc([N+](=O)[O-])c(Cl)c([N+](=O)[O-])c1Cl | -15.3% (active) | -11.2% (active) | 9.48% (active) | 78.2% | -58.8% (active) | 101% | – | -97.4% (active) | – | -24.6% (active) |
| COc1cc2c(c(OC)c1OC)-c1ccc(O)c(=O)cc1[C@@H](NC(C)=O)CC2 | 46.6% | 30.1% | 40.9% | 70.1% | 46.5% | 66.9% | – | 3.49% (active) | – | 36.7% |
| [Cl][Sn]([c]1ccccc1)([c]1ccccc1)[c]1ccccc1 | -7.21% (active) | -21% (active) | -28% (active) | -84.1% (active) | -88.9% (active) | -97.3% (active) | -76.8% (active) | -94.2% (active) | 0.581% (active) | -74.5% (active) |
| O=C(CCl)Nc1ccc(Cl)cc1 | 32.8% | 29.6% | 60.4% | 53.5% | 17.6% | 85.8% | -4.08% (active) | 0.0428% (active) | – | – |
| COc1cc2c(cc1OC)C13CCN4CC5=CCOC6CC(=O)N2C1C6C5CC43 (stereo not given) | 109% and 86.6% | 82% | 56.5% | 98.2% and 83.9% | 113% and 102% | 101% and 114% | 106% | 115% and 107% | 114% and 96.4% | 99.7% and 113% |
| C=NCC#N | 94.6% and 107% | 83.8% and 108% | 92.4% and 115% | 98.8% and 93.5% | 114% and 108% | 113% and 96.6% | – | 105% and 119% | 124% | 104% and 108% |
| CC12OOC(c3ccccc31)c1c2ccc2ccccc12 (stereo not given) | -58.3% (active) | -18.8% (active) | -33.8% (active) | 66.1% | -57.7% (active) | 95.8% | – | -92.4% (active) | 91.6% | – |
| O=[N+]([O-])/C=C\c1ccc2c(c1)OCO2 | 75.9% | 34.4% | 10.2% | 91.5% | 76.9% | 101% | 27.6% | 85.7% | 87.4% | – |
| CS(=N)(=O)CCC(N)C(=O)O (stereo not given) | 112% | 99.9% | 107% | 85.3% | 104% | 108% | – | 115% | 104% | 98% |
| O=C(CBr)Nc1ccc(Cl)cc1 | 20.7% | -28.8% (active) | 73.4% | 66.6% | 89.2% | 108% | – | 68.9% | 115% | 96.6% |
| CCOP(=O)(OCC)C(O)c1ccccc1Cl (stereo not given) | 97.8% | 93.2% | 102% | 87.2% | 106% | 96.5% | 93.5% | 99.5% | 106% | 100% |
